An excerpt weighted towards active compounds, which were near 1.2% of everything screened.
FadD28 FP inh = inhibitors of FadD28 bisubstrate probe binding, primary screen, biochemical, fluorescence polarization, single point; Mycobacterium tuberculosis FadD28 fatty-acid-AMP ligase; inhibition, % at 12.5 µM; hit rate 0.22% among 360,000; in the data active means inhibition above about 8.5%, passing the limit was not always enough
Y pestis TopoI = Yersinia pestis topoisomerase I inhibitors, primary screen, biochemical, cleavage product accumulation, plate reader, single point | DNA topoisomerase I (Yersinia pestis CO92) | Y. pestis Topo-I cleavage product accumulation | activity, % at 10 µM | hit rate 0.064% among 360,000 | AID 504884, 2011; in the data active means activity above about 50%, passing the limit was not always enough
PfHsp40 yeast = rescue of yeast from PfHsp40 toxicity, primary screen, S. cerevisiae, ATP luminescence. S. cerevisiae expressing PfHsp40, growth rescue. growth rescue, % at 12.5 µM. hit rate 0.68% among 340,000; in the data active means growth rescue above about 28%, passing the limit was not always enough;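 further: yeast W303a lacking pdr1 and pdr3 grown in galactose medium; growth measured after three days at 30 °C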
PrP UTR inh = inhibition of PrP 5' UTR reporter expression | cell-based PrP 5' UTR mRNA reporter, plate reader | inhibition, % (test concentration not listed) | hit rate 0.35% among 340,000 | AID 488862, 2010; in the data active means inhibition above about 52%; further: 0 = median of the neutral control wells
TcdB inh = TcdB glycohydrolase inhibitors, primary screen, biochemical, single point, plate reader | hit rate 0.24% among 350,000 | inhibition, % at 9.99 µM | TcdB glycohydrolase enzymatic assay; in the data active means inhibition above about 10%
BioA inh-1 = M. tuberculosis BioA enzyme inhibitors, primary screen, biochemical, plate reader, single point, HTS; purified M. tuberculosis BioA enzyme; inhibition, % at 9.99 µM; hit rate 0.096% among 360,000; in the data active means inhibition above about 40%
BioA inh-2 = Mtb BioA enzyme inhibitors, dose response, biochemical, plate reader, cherry-pick samples, set 03; shares compounds with BioA inh-1; purified BioA enzyme; max activity, %; 310 tested, under 10 active;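 further: top concentration of the dilution series was 10 µM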
Target sequence (P9WQ81 whole entry, looked up): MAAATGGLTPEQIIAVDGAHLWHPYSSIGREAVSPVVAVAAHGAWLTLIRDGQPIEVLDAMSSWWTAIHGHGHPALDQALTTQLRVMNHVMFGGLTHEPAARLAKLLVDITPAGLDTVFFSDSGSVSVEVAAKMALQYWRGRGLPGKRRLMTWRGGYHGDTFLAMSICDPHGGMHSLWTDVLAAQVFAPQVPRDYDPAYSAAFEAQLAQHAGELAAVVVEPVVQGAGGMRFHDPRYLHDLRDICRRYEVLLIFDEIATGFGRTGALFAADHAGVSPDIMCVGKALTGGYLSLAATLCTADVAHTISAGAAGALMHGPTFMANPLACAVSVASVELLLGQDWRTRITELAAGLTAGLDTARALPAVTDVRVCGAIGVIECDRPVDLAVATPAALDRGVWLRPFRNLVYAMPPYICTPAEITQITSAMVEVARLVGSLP
HepG2 tox 2 = cytotoxicity in HepG2 cells, dose response, cytotoxicity control, cell-based, plate reader, cherry-pick, two tests. shares compounds with BioA inh-1. max activity, %. 310 tested, under 10 active. AID 651898, 2012
NIH3T3 tox 5 = cytotoxicity in NIH3T3 fibroblasts, dose response, cytotoxicity control, cell-based, plate reader, cherry-pick, two tests. 310 tested, under 10 active. shares compounds with BioA inh-1. AID 651900, 2012. activity change, negative = cytotoxicity, % at 26 µM
An asterisk follows results filed as active; i = inactive; u = inconclusive; x = no result shown; [ ] = dose if it differs, or a comment. Unless noted, how the calls were made is not given here.

SMILES | FadD28 FP inh | Y pestis TopoI | PfHsp40 yeast | PrP UTR inh | TcdB inh | BioA inh-1 | BioA inh-2 | HepG2 tox 2 | NIH3T3 tox 5
C[C@@H]1CN([C@@H](C)CO)C(=O)c2cc(NC(=O)c3ccccc3)ccc2O[C@@H](C)CCCCO[C@@H]1CN(C)S(=O)(=O)c1cccs1 | x | x | x | x | x | -5 | x | x | x
O=C(C[C@@H]1CC[C@H](NS(=O)(=O)c2ccc(F)cc2)[C@@H](CO)O1)NCc1ccc(Cl)c(Cl)c1 | x | x | x | x | -1 | 2 | x | x | x
CC(=O)c1ccc(NC(=O)CN2CCN(c3ccccc3)CC2)cc1 | -3 | -2 | 0 | -16 | -1 | 55* | -6 | 9 | -3
COc1ccc(C2C(C(C)=O)=C(C)N=c3s/c(=C\c4ccco4)c(=O)n32)c(OC)c1 (stereo not given) | -3 | 9 | 1 | -11 | x | -1 | x | x | x
COc1ccc(S(=O)(=O)N(C)C[C@@H]2Oc3ccc(NC(=O)c4ccncc4)cc3CC(=O)N([C@@H](C)CO)C[C@@H]2C)cc1 | x | x | x | x | -1 | -1 | x | x | x
CC(C)(C)[S@](=O)N1Cc2cc(C(=O)NCc3ccccc3F)nc(-c3cccc(-c4cccnc4)c3)c2[C@@H]1CCO | x | x | x | x | 1 | 42* | -7 | i | -5[23.5 µM]
Cc1ccc(Cc2c(C)nc3nc(SCC(=O)N4CCC5(CC4)OCCO5)nn3c2C)cc1 | 0 | 31 | -1 | -33 | x | x | x | x | x
CN1c2ccc(-c3cccc(F)c3)cc2[C@@H]2[C@@H](CCN2C(=O)c2ccncc2)[C@H]1CO | x | x | x | x | x | 50* | 6 | i | -3[23.5 µM]
O=C(Nc1ccc(NS(=O)(=O)c2ccccc2)cc1)c1cccnc1 | 4 | -4 | 0 | -18 | 1 | 52* | 9 | -9 | -3
Nc1nc(=O)n(C2CC(O)C(CO)O2)cc1Cl (stereo not given) | -2 | x | x | x | 1 | 1 | x | x | x
CN(C)C(=O)c1cccc(-c2ccc([C@@H]3[C@H](CO)N4C(=O)CN(C(=O)C5CCCC5)C[C@@H]34)cc2)c1 | x | x | x | x | -1 | x | x | x | x
CC1Cc2nc(SCC(=O)N3CCOCC3)n(-c3ccccc3)c(=O)c2S1 (stereo not given) | 0 | 0 | 0 | -11 | -1 | 63* | -7 | -8 | -2
O=C(Nc1ccc(NC(=O)c2ccco2)cc1)c1ccco1 | -1 | -3 | -1 | -23 | 0 | 0 | x | x | x
CCNC(=O)C[C@H]1CC[C@@H]2[C@@H](COc3ccc(NC(=O)Nc4cccc(F)c4)cc3C(=O)N2C)O1 | x | x | x | x | 0 | 42* | 6 | i | -4
CC(C)(C)c1cc(C(=O)Nc2cccnc2)cc(C(=O)Nc2cccnc2)c1 | -4 | 5 | 1 | 0 | 0 | 45* | 4 | 11 | 8
COc1ccccc1NC(=O)N[C@@H]1CC[C@H](CCn2cc(-c3cccnc3)nn2)O[C@H]1CO | x | x | x | x | 0 | 57* | 5 | i | -9
O=C(N[C@H]1CC[C@@H](CCn2cc(-c3cccnc3)nn2)O[C@H]1CO)c1ccccc1F | x | x | x | x | 0 | 47* | 3 | i | 2
COc1cccc(-c2ccc3c(c2)O[C@@H](CN(C)Cc2ccncc2)[C@@H](C)CN([C@H](C)CO)S3(=O)=O)c1 | x | x | x | x | 1 | -3 | x | x | x
O=C(O)CSc1ncnc2scc(-c3ccc(Br)cc3)c12 | -1 | -4 | 1 | 4 | 2 | 45* | -6 | 19 | -3
COC(=O)C1C(=O)C=C(Nc2ccc(F)cc2)CC1c1ccc(OC)cc1 (stereo not given) | -5 | 4 | -1 | -41 | x | 75* | -6 | 8 | -2
C[C@H]1CN([C@@H](C)CO)C(=O)c2cc(NS(=O)(=O)c3ccc(F)cc3)ccc2O[C@H]1CN(C)C(=O)NC1CCCCC1 | x | x | x | x | -1 | -2 | x | x | x
COC(=O)C[C@H]1CC[C@@H]2[C@H](COC[C@@H](O)CN2C(=O)Nc2cccc(F)c2)O1 | x | x | x | x | 1 | 42* | -7 | i | -5
COc1ccc(-c2ccc3c(c2)[C@H]2[C@H](CCN2C(=O)Cc2cccnc2)[C@H](CO)N3C)cc1 | x | x | x | x | 6 | 43* | 5 | i | -15
CC(=O)c1ccc(C(=O)NC2CCCN(Cc3ccccc3F)C2)s1 (stereo not given) | -1 | -1 | 0 | -4 | 0 | 46* | -7 | -9 | 5
Cc1cccc(C(=O)NC2CCN(CC(=O)Nc3ccccc3Cl)CC2)c1 | -5 | 21 | 0 | -34 | 1 | 49* | -5 | -6 | -13
SMILES | FadD28 FP inh | Y pestis TopoI | PfHsp40 yeast | PrP UTR inh | TcdB inh | BioA inh-1 | BioA inh-2 | HepG2 tox 2 | NIH3T3 tox 5
Cc1ccc(S(=O)(=O)N2[C@@H](c3ccc(Cl)cc3)C(C(=O)O)=CC[C@H]2c2ccc(C(C)C)cc2)cc1 | -13 | 6 | 6 | -1 | 0 | 9 | x | x | x
CO[C@@H]1CN(C)C(=O)c2ccc(NC(=O)c3nc4ccccc4s3)cc2OC[C@H](C)NC[C@@H]1C | x | x | x | x | 1 | 2 | x | x | x
CCNC(=O)[C@H]1[C@H](CO)[C@H]2Cn3c(ccc(-c4cccc(F)c4)c3=O)[C@H]2N1Cc1nccs1 | x | x | x | x | -1 | 2 | x | x | x
CSc1ccc(S(=O)(=O)N2CCC(C(=O)Nc3cccnc3)CC2)cc1 | -1 | -4 | 0 | -11 | -3 | 71* | -6 | -17 | 3
C[C@@H]1CN([C@H](C)CO)C(=O)c2cc(NS(=O)(=O)c3ccc(Cl)cc3)ccc2O[C@@H](C)CCCCO[C@@H]1CN(C)Cc1ccc(C(=O)O)cc1 | x | x | x | x | 0 | -1 | x | x | x
COCC(=O)N1[C@@H](CO)[C@@H](c2ccccc2)C12CN(C(=O)Nc1ccccc1F)C2 | x | x | x | x | 1 | x | x | x | x
CC[C@H](C)[C@@H](C(=O)N1CCCC1c1nccs1)N(C)C(=O)[C@H](CC(C)C)N(C)C(=O)[C@H](Cc1ccc(OC)cc1)N(C)C(=O)/C=C(\C)OC (stereo not given in full) | 1 | 41 | 3 | -20 | 0 | 3 | x | x | x
Cn1ncc2cc3c(Nc4ccc(Cl)cc4)cccc3nc21 | 0 | x | x | x | 0 | 81* | -4 | -9 | -3
O=C(CSc1nc2c(c(=O)n1-c1ccccc1)SCC2)N1CCN(c2ccccc2)CC1 | 0 | 33 | -2 | -3 | 1 | 47* | -2 | -9 | -5
COc1cccc(CNC(=O)C[C@@H]2CC[C@@H](NC(=O)C3CC3)[C@H](CO)O2)c1 | x | x | x | x | 1 | 4 | x | x | x
CC(=O)N1CCN(c2ccc([N+](=O)[O-])cc2C=C2C(=O)NC(=O)NC2=O)CC1 | -2 | -4 | -1 | -23 | x | 44* | -6 | 14 | 8
Cc1nc2nc(SCC(=O)N3CCOCC3)nn2c(C)c1Cc1ccccc1 | 0 | 2 | 0 | -4 | x | 111* | -4 | -7 | -6
CC(=O)c1ccc(C(=O)N2CCCC(Nc3ccccc3)C2)s1 (stereo not given) | u | 2 | -1 | -25 | 1 | 64* | -8 | 24 | -1
CCC(=O)c1ccc2c(c1)OCCO2 | -1 | 1 | 1 | 4 | -1 | x | x | x | x
COc1cc(/C=N/NC(=O)c2nnn(-c3nonc3N)c2C(C)C)ccc1OCc1ccccc1 | -1 | -2 | -1 | -51 | 0 | -1 | x | x | x
